Screens: PubChem BioAssay, National Center for Advancing Translational Sciences (NCATS)
IMPase cell inh: qHTS Assay for Identifying the Cell-Membrane Permeable IMPase Inhibitors; inhibition (IP1 accumulation), % at 46.1 µM; CHO-M1 cells, IP1 accumulation, HTRF TR-FRET ratio; Inositol monophosphatase 1 (Rattus norvegicus), P97697; 120,000 tested, under 10 active; active = well fitted curve in the direction sought with a large enough effect in the signal ratio, not every such curve was filed as active; inconclusive = small, poorly fitted or top-dose-only effect, or a change in a side signal; inactive = no such curve, though single readings can be large or run the other way; the % refers to the signal ratio;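 note: cells stimulated with carbachol in lithium chloride buffer; plate controls were DMSO basal wells for no effect and reference inhibitor wells for full effect; higher means more IMPase inhibition seen as more IP1 and lower FRET ratio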
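Measured: the HTRF emission ratio (665/620 nm) plus the 620 nm donor channel, each fitted to the Hill equation to give AC50. Cells were CHO-M1 given compounds up to 46 uM and a 30 min carbachol stimulation at 37C.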
ALDH1A1 inh: qHTS Assay for Inhibitors of Aldehyde Dehydrogenase 1 (ALDH1A1) | 220,000 compounds, 7.3% hits | Aldehyde dehydrogenase 1A1 (Homo sapiens), P00352 | Purified ALDH1A1, NADH fluorescence, propionaldehyde substrate | Potency, µM (titrated, usually from 75.3 µM), inactives show at the highest dose activity, negative = inhibition, most hits filed as inhibitors; active = well fitted inhibition curve with a large enough effect, not every such curve was filed as active; inconclusive = small, poorly fitted or top-dose-only effect, or another doubt; inactive = no such curve, though single readings can be large or run the other way;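 note: potency is the fitted concentration of half-maximal effect; plate controls were no enzyme wells and a reference inhibitor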
IMPase Li inh: qHTS Assay for Identifying the Cell-Membrane Permeable IMPase Inhibitors: Potentiation with Lithium | CHO-M1 cells, IP1 TR-FRET (IP-One), carbachol + lithium | Potency, µM (top dose mostly 59.4 µM), inactives show at the top dose activity, negative = IMPase inhibition, hits mostly inhibitors | 210,000 compounds, 0.35% hits;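 note: IP1 builds up when IMPase is blocked and the TR-FRET signal falls; potency is the fitted concentration of half-maximal effect; plate controls were basal vehicle for no effect and high inhibitor control for full effect; nearly all actives have a fitted effect of over 50% in size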
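Readout is a homogeneous TR-FRET IP1 immunoassay (Ex 320, Em 665 and 620), where raised cytosolic IP1 lowers signal. Cells were CHO-M1 treated 30 min at 37C with test compounds plus a little lithium; AC50 values came from Hill-equation fitting.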
HPGD inh: qHTS Assay for Inhibitors of HPGD (15-Hydroxyprostaglandin Dehydrogenase) | purified HPGD, NADH fluorescence kinetic, PGE2 substrate | Potency, µM, without a hit: top-dose activity change, negative = inhibition, actives largely listed as inhibitors | 150,000 compounds, 4.3% hits; active = well fitted inhibition curve with a large enough effect, not every such curve was filed as active; inconclusive = small, poorly fitted or top-dose-only effect, or another doubt; inactive = no such curve, though single readings can be large or run the other way; note: potency is the fitted concentration of half-maximal effect
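NADH formation kinetics: reaction with 30 uM PGE2 and 1 mM NAD+ (final), 20 nM enzyme, Tris-HCl pH 8 with Tween 20, after 15 min compound preincubation at room temperature. Fluorescence change, last versus first of five reads.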
PNC assembly inh: High Content Assay for Compounds that inhibit the Assembly of the Perinucleolar Compartment; PC3M PTB-GFP, PNC prevalence imaging, 16 h; hits give low values; activity change (PNC), negative = inhibition, % at 10 µM; 140,000 compounds, 3.1% hits; AID 2417, 2010;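 active = readout at or below -70, meaning at least 70% loss of cells showing the perinucleolar compartment, a nuclear body marking cancer cells; inconclusive = readout between -30 and a set limit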;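 note: plate controls were DMSO wells for no effect and camptothecin positive control wells for full effect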
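Read-out is percentage of cells bearing a perinucleolar compartment, from automated 20x imaging of fixed, Hoechst-stained PC3M PTB-GFP cells. Cells were seeded 4 h, then exposed 16 h to compound (23 nl of library stock) in duplicate plates.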
12-hLO inh: qHTS Assay for Inhibitors of 12-hLO (12-human lipoxygenase); Polyunsaturated fatty acid lipoxygenase ALOX12 (Homo sapiens), P18054; purified 12-hLO, xylenol orange hydroperoxide absorbance; Potency, µM (series often up to 57.1 µM), for the others: at the top dose activity change, negative = inhibition, hits mostly inhibitors; 150,000 compounds, 0.12% hits; AID 1452, 2008; note: potency is the fitted concentration of half-maximal effect; nearly all actives have a fitted effect of over 55% in size
Target sequence (P18054 whole entry, looked up): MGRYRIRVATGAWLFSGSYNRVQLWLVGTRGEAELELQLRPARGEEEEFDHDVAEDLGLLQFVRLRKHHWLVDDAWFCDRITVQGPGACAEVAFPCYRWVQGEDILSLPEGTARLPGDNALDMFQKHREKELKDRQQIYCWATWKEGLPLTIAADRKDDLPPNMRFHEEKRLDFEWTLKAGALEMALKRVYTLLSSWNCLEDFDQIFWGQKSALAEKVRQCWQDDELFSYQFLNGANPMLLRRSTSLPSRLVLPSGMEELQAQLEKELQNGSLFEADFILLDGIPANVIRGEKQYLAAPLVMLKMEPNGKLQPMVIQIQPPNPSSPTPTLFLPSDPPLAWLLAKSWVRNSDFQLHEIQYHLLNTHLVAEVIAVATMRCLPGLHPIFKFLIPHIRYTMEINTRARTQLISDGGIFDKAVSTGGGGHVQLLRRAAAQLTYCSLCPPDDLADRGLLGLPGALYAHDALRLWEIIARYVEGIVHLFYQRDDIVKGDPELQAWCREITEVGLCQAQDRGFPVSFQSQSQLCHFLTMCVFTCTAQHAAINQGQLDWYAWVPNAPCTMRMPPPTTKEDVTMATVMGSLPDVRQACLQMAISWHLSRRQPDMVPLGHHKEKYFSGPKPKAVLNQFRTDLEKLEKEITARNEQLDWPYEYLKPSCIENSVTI
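Purified human 12hLO (150 nM final) was preincubated with compounds for 15 min at room temperature in 25 mM Hepes pH 7.0, 0.01% Triton X-100, then reacted with 40 uM arachidonic acid for 30 min. Hydroperoxide was detected with ferrous iron/xylenol orange.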
* hit, by the source's call; ? = inconclusive; · = no result given; [ ] = remark or other dose. An excerpt weighted towards active compounds, which were near 11% of everything screened. Unless noted, calls come from the whole dose curve; as a rule, active = well fitted curve in the direction sought with a large enough effect; inconclusive = small, poorly fitted or top-dose-only effect, or another doubt; inactive = no such curve, though single readings can be large; an effect the other way counts as inactive or inconclusive. Unless noted, % is set by controls: 0 for no effect and ±100 for the full control effect.

SMILES	IMPase cell inh	ALDH1A1 inh	IMPase Li inh	HPGD inh	PNC assembly inh	12-hLO inh
COc1cccc(C(=O)/C=C/c2ccc(OCC#N)c(OC)c2)c1	·	8.9µM*	18%	-23%	20	-5%
C=CCOC(=O)C1=C(C)NC(SC)=C(C#N)C1c1ccc(OCC)cc1 (centres undefined)	7	20µM*	·	·	-2	-15%
COc1cccc(-c2cc(NCc3cnc(C)cn3)ncn2)c1	·	?	3%	·	·	·
Cc1cc2cc(NC(=O)c3ccco3)ccc2[nH]1	-10	22µM*	5%[38.3 µM]	?	?	-6%
FC(F)Oc1ccc(NC(=S)NNc2ccnc3cc(Cl)ccc23)cc1	·	8.9µM*	4%	·	·	·
COCCn1c(=O)cnc2cnc(OC)nc21	·	0%	1%	·	·	·
Cc1ccc(OCC(=O)Sc2ccc(C)cc2)cc1	1	8%	32%[38.3 µM]	?	67	-5%
Clc1cccc(Cl)c1CNc1ccc(N2CCCC2)cc1	·	16µM*	29%	·	·	·
CCn1c(Oc2ccc(F)cc2)nc2c1c(=O)n(C)c(=O)n2C	·	6%	3%	·	·	·
CCC(C(=O)NCCN1CCN(C)CC1)n1c(C)c2cnn(-c3ccccc3)c(=O)c2c1C (centres undefined)	?	22µM*	-3%[38.3 µM]	-14%	24	-2%
Cn1c(=O)c(-c2ccc(F)cc2)nc2cnc(OCc3ccccc3)nc21	·	?	0%	·	·	·
COc1ccc(CCNC(=O)C2CC(=O)N(C3CCCCCCC3)C2)cc1OC (centres undefined)	-4	?	4%[38.3 µM]	-2%	11	4%
Cc1c(Cl)cccc1-n1nnnc1-c1cccs1	-7	11µM*	32%[38.3 µM]	-6%	?	-4%
O=C(COC(=O)Cc1cn2ccsc2n1)Nc1nc2ccccc2s1	-3	-13%	-16%[38.3 µM]	-4%	-100*	-7%
CCOC(=O)CCN1C(=O)[C@H]2[C@@H]3[C@H](O)[C@H](O)CC(=O)[C@H]3CC[C@H]2C1=O	·	-3%[13.5 µM]	·	·	·	·
CCC1=NC(c2ccc(OC)cc2OC)N(O)C1(C)C (centres undefined)	1	8.9µM*	8%[38.3 µM]	-11%	13	-24%
CCOc1ccccc1C1C(C(=O)Nc2ccccc2)=C(C)Nc2nc(-c3ccccc3)nn21 (centres undefined)	12	·	·	·	·	·
S=c1[nH]nc(CSCCOc2ccccc2)o1	·	20µM*	·	·	·	·
C[C@@](O)(/C=C/[C@H]1CC=CC(=O)O1)[C@@H](C[C@@H](O)\C=C/C=C\C=C\CO)OP(=O)(O)O	·	6%[13.5 µM]	6%	0%	·	-1%[0.00818 µM]
O=C(CCc1nnc(CCCCc2ccccc2)o1)NCCN1CCOC1=O	·	0.11µM*	6%	·	·	·
O=C(Nc1nccs1)c1ccc(COc2ccc(F)cc2)o1	-3	?	?	14µM*	31	-3%
O=C(Cc1cccs1)N1CCN(C(=O)C2CCCO2)CC1 (centres undefined)	8	?	1%[38.3 µM]	-2%	-120*	-5%
Cc1c(N2C(=O)/C(=C3/C(=O)N(C)c4ccccc43)SC2=S)c(=O)n(-c2ccccc2)n1C	4	0%	15%[38.3 µM]	7%	119	0%
COc1ccccc1COn1c(=O)c(-c2ccco2)[n+]([O-])c2ccccc21	·	22µM*	17%	·	·	·
O=C(Nc1ccccc1Cl)C(Cl)C(=O)c1ccccc1 (centres undefined)	·	1.8µM*	9%	·	·	·
Cc1cc(C)cc(-n2c(C)cc(C(=S)N3CCOCC3)c2C)c1	19	-11%	-3%	4µM*	16	-26%
CCOC(=O)CNC(=O)c1ccc2[nH]c3c(c2c1)CCCC3	-1	-7%	-2%[38.3 µM]	-15%	7	-5%
